Assay outcomes from PubChem.
Shown are actives, neighbours in structure and some others; about 6.9% of the full set was active somewhere.
KB-3-1 cytotox: qHTS assay for MDR1-selective chemotherapeutics: Primary screen using the parental adenocarcinoma cell KB-3-1 | KB-3-1 viability, CellTiter-Glo ATP luminescence, 72 h | Potency, µM (series often up to 46.1 µM), usual class: cytotoxic | hit rate 1.4% among 400,000 | AID 1347075, 2019; note: potency is the fitted concentration of half-maximal effect; % is set by controls: 0 for no effect and ±100 for the full control effect; nearly all actives have a fitted effect of over 60% in size
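KB-3-1 cells, DMEM (no phenol red) + 10% FBS; compound by pin transfer, 72 h, 37 °C. Readout: CellTiter-Glo luminescence after 10 min. Data normalized, curve-fitted.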
MCF10A rerep: A quantitative high throughput screen for small molecules that induce DNA re-replication in MCF 10a normal breast cells; MCF 10A DNA re-replication, Hoechst nuclear intensity, 48 h; hit rate 2.9% among 350,000; Potency, µM (top dose mostly 46.1 µM), inactives show top-dose activity, positive = re-replication, actives largely listed as activators; note: potency is the fitted concentration of half-maximal effect; % of control where 0% means no effect; nearly all actives have a fitted effect of over 50% in size
KB-V1 MDR tox: qHTS assay for MDR1-selective chemotherapeutics: Primary screen using the drug-selected MDR subline cells KB-V1; Potency, µM (highest dose often 46.1 µM), usual class: cytotoxic; KB-V1 MDR cells viability, CellTiter-Glo, 72 h; hit rate 3.4% among 400,000; note: potency is the fitted concentration of half-maximal effect; % is set by controls: 0 for no effect and ±100 for the full control effect; nearly all actives have a fitted effect of over 60% in size
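In this primary screen, KB-V1 cells overexpressing P-gp are incubated with library compounds (lowest to highest concentration) for 72 h at 37 degrees C before a luminescent ATP viability read.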
SW480 rerep: A quantitative high throughput screen for small molecules that induce DNA re-replication in SW480 colon adenocarcinoma cells; hit rate 1.8% among 340,000; AID 624297, 2012; Potency, µM (series often up to 46.1 µM), for inactives: at the top dose re-replication activation, actives largely listed as activators; SW480 DNA re-replication, Hoechst DNA content imaging, 48 h; note: potency is the fitted concentration of half-maximal effect; % of control where 0% means no effect; nearly all actives have a fitted effect of over 55% in size
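Treated cells incubate 48 hr (37 C, 5% CO2), are stained 40 min with Hoechst, and nuclear fluorescence is enumerated; a rise in nuclei with high DNA signal marks re-replication.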
ASM inhibitor: Inhibitors of Secretory Acid Sphingomyelinase (S-ASM): qHTS; Sphingomyelin phosphodiesterase (Homo sapiens), P17405; placental ASM, HMU-PC fluorogenic substrate, 60 min; hit rate 0.006% among 340,000; Potency, µM (highest dose often 57.5 µM), inactives show at the top dose activity change, negative = inhibition, most hits filed as inhibitors; note: potency is the fitted concentration of half-maximal effect
Target sequence (P17405 47-631 limits assumed): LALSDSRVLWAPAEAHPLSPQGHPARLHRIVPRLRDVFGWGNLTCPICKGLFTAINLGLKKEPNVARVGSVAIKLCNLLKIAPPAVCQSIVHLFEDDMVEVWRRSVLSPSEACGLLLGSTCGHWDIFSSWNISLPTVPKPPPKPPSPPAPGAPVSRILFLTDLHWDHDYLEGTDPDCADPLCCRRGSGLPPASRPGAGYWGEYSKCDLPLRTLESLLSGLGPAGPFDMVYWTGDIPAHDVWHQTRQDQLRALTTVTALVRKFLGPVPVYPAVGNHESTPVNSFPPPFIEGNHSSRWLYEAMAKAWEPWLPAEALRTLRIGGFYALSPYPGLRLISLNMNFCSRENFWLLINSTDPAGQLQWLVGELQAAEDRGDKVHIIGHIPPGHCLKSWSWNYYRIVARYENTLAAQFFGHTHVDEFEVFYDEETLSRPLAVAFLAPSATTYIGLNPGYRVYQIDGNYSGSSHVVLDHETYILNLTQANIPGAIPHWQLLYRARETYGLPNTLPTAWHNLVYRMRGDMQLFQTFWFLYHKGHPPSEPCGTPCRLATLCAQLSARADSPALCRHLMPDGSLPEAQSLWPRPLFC
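Fluorescence read-out (Ex 386 nm, Em 447 nm) after stopping the reaction at pH 10. Enzyme: ASM from human placenta; substrate HMU-PC0, 9 uM final; 60 min, 37 °C. Compound preincubation 10 min, ambient temperature.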
Giardia killer: Small Molecules that selectively kill Giardia lamblia: qHTS | Giardia lamblia trophozoite viability | activity change, % at 7.66 µM, hits read low | hit rate 0.15% among 340,000; in the data active = activity change below about -80%; inconclusive = between about -30% and that limit;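 note: parasites exposed to compound for two days anaerobically before the ATP read; % is set by controls: 0 for no effect and ±100 for the full control effect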
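Killing of trophozoites was scored by loss of ATP luminescence after a 48 hrs anaerobic exposure to compounds at 37 deg C, using 100 cells per well.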
Numbers without * were called inactive; i = inactive; ? = inconclusive; . = no result given; [ ] = remark or other dose. Unless noted, calls come from the whole dose curve; as a rule, active = well fitted curve in the direction sought with a large enough effect; inconclusive = small, poorly fitted or top-dose-only effect, or another doubt; inactive = no such curve, though single readings can be large; an effect the other way counts as inactive or inconclusive.

SMILES	KB-3-1 cytotox	MCF10A rerep	KB-V1 MDR tox	SW480 rerep	ASM inhibitor	Giardia killer
Nc1cccc(CCc2nc3cc4ccccc4cc3[nH]2)c1	5.2µM*	7.3µM*	5.8µM*	3.7µM*	-1%	-7
c1ccc(-c2nn(-c3ccccc3)[n+](-c3ccccc3)n2)cc1	7.3µM*	12%	i	9%	-1%	4
Cc1cc(C(=O)NC2CC(C)(C)Cc3c2cnn3-c2ccccc2)n(C)n1 (centres undefined)	.	-2%	.	3%	-2%	4
Cc1cc2c(cc1NC(=O)c1ccc(C(C)(C)C)cc1)n(C)c(=O)c(=O)n2C	i	.	?	.	.	.
OCCNCc1cc(Br)ccc1OCc1ccc(Cl)cc1	i	10%	9.2µM*	14%	-2%	4
COc1cccc(Nc2nc3ccc(C(=O)c4ccccc4)cc3n3cnnc23)c1	i	9.2µM*	i	18µM*	30%	1
COc1ccc(-n2c(SCCC#N)nnc2-c2cc(Cl)ccc2OC)cc1Cl	?	16µM*	?	?	1%	-6
CCOC(=O)Cn1nc(C)cc1NC(=O)c1ccncc1	i	1%	i	-2%	-1%	2
O=C(NCc1cccc(C(F)(F)F)c1)c1cc(Cl)ccc1Cl	i	1%	i	10µM*	0%	-6
c1ccc(-c2nnc(-c3ccccc3)nn2)cc1	i	5%	i	-1%	-1%	-12
CCOc1ccc(CN(C)C(=O)[C@H](Cc2ccccc2)NC(=O)OCc2ccccc2)cc1OC	?	?	10µM*	12%	-5%	-10
Brc1ccc2ncnc(NCc3ccccc3)c2c1	12µM*	?	?	-1%	-1%	-8
O=C(Nc1nc(-c2ccccc2)cs1)C1CCCCN1S(=O)(=O)c1ccc(Cl)cc1 (centres undefined)	?	?	13µM*	21%	-8%	10
CCOC(=O)c1cccc(NC(=O)CSc2nc3ccccc3c(=O)n2CCOC)c1	i	25%	4.6µM*	-1%	-12%	-14
CCCn1nnc(NC(=O)Cc2ccc(Cl)cc2)n1	?	8.2µM*	i	-2%	-1%	-9
CN1CCN(Cc2cn(C)nc2-c2ccccc2F)CC1c1ccccc1 (centres undefined)	?	1%	i	-1%	5%	11
COc1cccc(/C=N/Nc2snc(SC)c2C#N)c1O	13µM*	6%	16µM*	5%	2%	-13
CCn1c2ccccc2c2cc(NC(=O)COc3ccc(OC)cc3)ccc21	i	0%	i	-11%	-10%	-1
Cn1c(=O)c2c(nc(CN3CCc4ccccc4C3)n2Cc2ccccc2)n(C)c1=O	12µM*	?	i	-1%	6%	1
C#CCOCCOCCOCCNc1nc(N2CCN(C(=O)CCCCCCCCCCNC(=O)[C@H]([C@@H](C)CC)n3cc(CCCCCN)nn3)CC2)nc(N2CCN(C(=O)CCCCCCCCCCNC(=O)[C@H](CO)n3cc(CCCCCN)nn3)CC2)n1	?	3%	i	-4%	-12%	9
CCOC(=O)CSc1nc2sc(C)c(C)c2c(=O)[nH]1	i	-3%	?	-7%[9.22 µM]	-2%	-1
O=C(CSc1nc(-c2ccccc2)nn1C(=O)c1ccccc1)Nc1cccc([N+](=O)[O-])c1	?	5%	21µM*	-8%	-13%	12
Cc1ccc(NC(=O)C2CCN(c3nc4ccccc4[nH]3)CC2)cc1Cl	i	.	i	.	.	.
CCc1nn(CC(=O)NC(C)CCc2ccccc2)c(=O)c2cc3c(OC)cccc3n12 (centres undefined)	i	.	i	.	.	.
CCc1ccc(NC(=O)CSc2nc3n[nH]c(C)c3c(=N)n2-c2ccccc2C)cc1	i	.	i	.	.	.
SMILES	KB-3-1 cytotox	MCF10A rerep	KB-V1 MDR tox	SW480 rerep	ASM inhibitor	Giardia killer
Cc1ccc(OCc2cc(C(=O)N(C)CCc3nc4ccccc4[nH]3)no2)cc1C	i	21µM*	i	?	-5%	-23
CCCCCCN(C(=O)CCl)c1ccccc1	i	?	i	9.2µM*	-2%	1
COc1ccc(-c2noc3c2-c2nc(-c4ccccc4C)sc2CC3)cc1	18µM*	?	?	21µM*	-8%	3
CC1(C(=O)NC2CCCCC2)CCC(=O)N1Cc1ccc2c(c1)OCO2 (centres undefined)	i	5%	i	-78%	2%	1
CCc1ccc(CN(C(=O)c2nc(SC)ncc2Cl)C2CCS(=O)(=O)C2)cc1 (centres undefined)	i	.	i	.	.	.
CN(C)C(=O)/C(C#N)=C\c1cc(Br)c(Sc2ccc(Cl)cc2)o1	i	4%	16µM*	2%	.	-11
CCOc1ccc(N/C=C/C(=O)c2ccccc2)c([N+](=O)[O-])c1	16µM*	7%	?	0%	-4%	-8
Cc1cc(OCc2cc(C(=O)N(C)Cc3nonc3C)no2)cc(C)c1Cl	i	?	?	24%	-13%	0
COc1cccc2c1C(=O)C=C(C)C2=O	?	23µM*	?	?	-4%	-3
O=C(CCS(=O)(=O)c1ccc(Br)cc1)Nc1ccc(Cl)c(C(F)(F)F)c1	i	.	i	.	.	.
COc1ccc(C(=O)NCc2ccc3[nH]c(C)cc3c2)cc1OC	i	4.6µM*	i	75%	-2%	-6
CCOC(=O)CN1C(=O)/C(=C/c2cccc(Br)c2)Oc2ccccc21	i	?	i	5%	386%	16
COc1cccc2c(=O)c3c(cnn3C)n(C)c12	i	?	21µM*	24%	i	7
COc1ccccc1-c1cnc(C(O)c2ccc(Cl)c(Cl)c2)[nH]1 (centres undefined)	?	.	23µM*	.	.	.
Cc1ccc([N+](=O)[O-])cc1NC(=O)CNC1CCCCC1	i	-12%	i	-7%	2%	14
Cc1nnc2c3ccccc3nc(N3CCN(c4cccc(Cl)c4)CC3)n12	i	.	?	.	.	.
O=C(CSc1n[nH]c(-c2ccccc2Cl)n1)NCc1ccc(F)cc1	i	.	i	.	.	.
CCc1ccc(NC(=O)CSc2nc3ccccc3c(=O)n2CCC(=O)NC2CCCCC2)cc1	i	.	i	.	.	.
CCC12CN3CC(CC)(CN(C1)C3c1cc(Br)ccc1OC)C2=O (centres undefined)	i	.	i	.	.	.
O=C(CCCO)NNc1c2ccccc2nc2ccccc12	i	-5%	i	?	57%	-10
